Compound: C#CCNC(=O)CCSSCCC(=O)NCCc1ccc(C=O)c(C=O)c1
Assay: lysine labeling ratio R10:1 (500 µM / 50 µM probe), SILAC-ABPP in living cells; higher = lower intrinsic lysine reactivity toward the probe, active = 2 or less
Conditions: HeLa; probe concentrations 500 vs 50 µM
In short: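 Measurements came from LC-MS/MS on a TIMS-TOF Pro of mixed SILAC light and heavy HeLa lysates after click to biotin-azide, trypsin digestion, neutravidin capture, DTT release and alkylation. Before lysis, the living cells sat in PBS at room temperature with 50 µM or 500 µM of an alkyne-tagged, disulfide-linked lysine probe, and labels were swapped forward and reverse. R per lysine is the median across both swap directions of the filtered median high-probe/low-probe MS1 peptide ratio. The cap is 20.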

UniProt Q15149, sequence (Q15149 whole entry): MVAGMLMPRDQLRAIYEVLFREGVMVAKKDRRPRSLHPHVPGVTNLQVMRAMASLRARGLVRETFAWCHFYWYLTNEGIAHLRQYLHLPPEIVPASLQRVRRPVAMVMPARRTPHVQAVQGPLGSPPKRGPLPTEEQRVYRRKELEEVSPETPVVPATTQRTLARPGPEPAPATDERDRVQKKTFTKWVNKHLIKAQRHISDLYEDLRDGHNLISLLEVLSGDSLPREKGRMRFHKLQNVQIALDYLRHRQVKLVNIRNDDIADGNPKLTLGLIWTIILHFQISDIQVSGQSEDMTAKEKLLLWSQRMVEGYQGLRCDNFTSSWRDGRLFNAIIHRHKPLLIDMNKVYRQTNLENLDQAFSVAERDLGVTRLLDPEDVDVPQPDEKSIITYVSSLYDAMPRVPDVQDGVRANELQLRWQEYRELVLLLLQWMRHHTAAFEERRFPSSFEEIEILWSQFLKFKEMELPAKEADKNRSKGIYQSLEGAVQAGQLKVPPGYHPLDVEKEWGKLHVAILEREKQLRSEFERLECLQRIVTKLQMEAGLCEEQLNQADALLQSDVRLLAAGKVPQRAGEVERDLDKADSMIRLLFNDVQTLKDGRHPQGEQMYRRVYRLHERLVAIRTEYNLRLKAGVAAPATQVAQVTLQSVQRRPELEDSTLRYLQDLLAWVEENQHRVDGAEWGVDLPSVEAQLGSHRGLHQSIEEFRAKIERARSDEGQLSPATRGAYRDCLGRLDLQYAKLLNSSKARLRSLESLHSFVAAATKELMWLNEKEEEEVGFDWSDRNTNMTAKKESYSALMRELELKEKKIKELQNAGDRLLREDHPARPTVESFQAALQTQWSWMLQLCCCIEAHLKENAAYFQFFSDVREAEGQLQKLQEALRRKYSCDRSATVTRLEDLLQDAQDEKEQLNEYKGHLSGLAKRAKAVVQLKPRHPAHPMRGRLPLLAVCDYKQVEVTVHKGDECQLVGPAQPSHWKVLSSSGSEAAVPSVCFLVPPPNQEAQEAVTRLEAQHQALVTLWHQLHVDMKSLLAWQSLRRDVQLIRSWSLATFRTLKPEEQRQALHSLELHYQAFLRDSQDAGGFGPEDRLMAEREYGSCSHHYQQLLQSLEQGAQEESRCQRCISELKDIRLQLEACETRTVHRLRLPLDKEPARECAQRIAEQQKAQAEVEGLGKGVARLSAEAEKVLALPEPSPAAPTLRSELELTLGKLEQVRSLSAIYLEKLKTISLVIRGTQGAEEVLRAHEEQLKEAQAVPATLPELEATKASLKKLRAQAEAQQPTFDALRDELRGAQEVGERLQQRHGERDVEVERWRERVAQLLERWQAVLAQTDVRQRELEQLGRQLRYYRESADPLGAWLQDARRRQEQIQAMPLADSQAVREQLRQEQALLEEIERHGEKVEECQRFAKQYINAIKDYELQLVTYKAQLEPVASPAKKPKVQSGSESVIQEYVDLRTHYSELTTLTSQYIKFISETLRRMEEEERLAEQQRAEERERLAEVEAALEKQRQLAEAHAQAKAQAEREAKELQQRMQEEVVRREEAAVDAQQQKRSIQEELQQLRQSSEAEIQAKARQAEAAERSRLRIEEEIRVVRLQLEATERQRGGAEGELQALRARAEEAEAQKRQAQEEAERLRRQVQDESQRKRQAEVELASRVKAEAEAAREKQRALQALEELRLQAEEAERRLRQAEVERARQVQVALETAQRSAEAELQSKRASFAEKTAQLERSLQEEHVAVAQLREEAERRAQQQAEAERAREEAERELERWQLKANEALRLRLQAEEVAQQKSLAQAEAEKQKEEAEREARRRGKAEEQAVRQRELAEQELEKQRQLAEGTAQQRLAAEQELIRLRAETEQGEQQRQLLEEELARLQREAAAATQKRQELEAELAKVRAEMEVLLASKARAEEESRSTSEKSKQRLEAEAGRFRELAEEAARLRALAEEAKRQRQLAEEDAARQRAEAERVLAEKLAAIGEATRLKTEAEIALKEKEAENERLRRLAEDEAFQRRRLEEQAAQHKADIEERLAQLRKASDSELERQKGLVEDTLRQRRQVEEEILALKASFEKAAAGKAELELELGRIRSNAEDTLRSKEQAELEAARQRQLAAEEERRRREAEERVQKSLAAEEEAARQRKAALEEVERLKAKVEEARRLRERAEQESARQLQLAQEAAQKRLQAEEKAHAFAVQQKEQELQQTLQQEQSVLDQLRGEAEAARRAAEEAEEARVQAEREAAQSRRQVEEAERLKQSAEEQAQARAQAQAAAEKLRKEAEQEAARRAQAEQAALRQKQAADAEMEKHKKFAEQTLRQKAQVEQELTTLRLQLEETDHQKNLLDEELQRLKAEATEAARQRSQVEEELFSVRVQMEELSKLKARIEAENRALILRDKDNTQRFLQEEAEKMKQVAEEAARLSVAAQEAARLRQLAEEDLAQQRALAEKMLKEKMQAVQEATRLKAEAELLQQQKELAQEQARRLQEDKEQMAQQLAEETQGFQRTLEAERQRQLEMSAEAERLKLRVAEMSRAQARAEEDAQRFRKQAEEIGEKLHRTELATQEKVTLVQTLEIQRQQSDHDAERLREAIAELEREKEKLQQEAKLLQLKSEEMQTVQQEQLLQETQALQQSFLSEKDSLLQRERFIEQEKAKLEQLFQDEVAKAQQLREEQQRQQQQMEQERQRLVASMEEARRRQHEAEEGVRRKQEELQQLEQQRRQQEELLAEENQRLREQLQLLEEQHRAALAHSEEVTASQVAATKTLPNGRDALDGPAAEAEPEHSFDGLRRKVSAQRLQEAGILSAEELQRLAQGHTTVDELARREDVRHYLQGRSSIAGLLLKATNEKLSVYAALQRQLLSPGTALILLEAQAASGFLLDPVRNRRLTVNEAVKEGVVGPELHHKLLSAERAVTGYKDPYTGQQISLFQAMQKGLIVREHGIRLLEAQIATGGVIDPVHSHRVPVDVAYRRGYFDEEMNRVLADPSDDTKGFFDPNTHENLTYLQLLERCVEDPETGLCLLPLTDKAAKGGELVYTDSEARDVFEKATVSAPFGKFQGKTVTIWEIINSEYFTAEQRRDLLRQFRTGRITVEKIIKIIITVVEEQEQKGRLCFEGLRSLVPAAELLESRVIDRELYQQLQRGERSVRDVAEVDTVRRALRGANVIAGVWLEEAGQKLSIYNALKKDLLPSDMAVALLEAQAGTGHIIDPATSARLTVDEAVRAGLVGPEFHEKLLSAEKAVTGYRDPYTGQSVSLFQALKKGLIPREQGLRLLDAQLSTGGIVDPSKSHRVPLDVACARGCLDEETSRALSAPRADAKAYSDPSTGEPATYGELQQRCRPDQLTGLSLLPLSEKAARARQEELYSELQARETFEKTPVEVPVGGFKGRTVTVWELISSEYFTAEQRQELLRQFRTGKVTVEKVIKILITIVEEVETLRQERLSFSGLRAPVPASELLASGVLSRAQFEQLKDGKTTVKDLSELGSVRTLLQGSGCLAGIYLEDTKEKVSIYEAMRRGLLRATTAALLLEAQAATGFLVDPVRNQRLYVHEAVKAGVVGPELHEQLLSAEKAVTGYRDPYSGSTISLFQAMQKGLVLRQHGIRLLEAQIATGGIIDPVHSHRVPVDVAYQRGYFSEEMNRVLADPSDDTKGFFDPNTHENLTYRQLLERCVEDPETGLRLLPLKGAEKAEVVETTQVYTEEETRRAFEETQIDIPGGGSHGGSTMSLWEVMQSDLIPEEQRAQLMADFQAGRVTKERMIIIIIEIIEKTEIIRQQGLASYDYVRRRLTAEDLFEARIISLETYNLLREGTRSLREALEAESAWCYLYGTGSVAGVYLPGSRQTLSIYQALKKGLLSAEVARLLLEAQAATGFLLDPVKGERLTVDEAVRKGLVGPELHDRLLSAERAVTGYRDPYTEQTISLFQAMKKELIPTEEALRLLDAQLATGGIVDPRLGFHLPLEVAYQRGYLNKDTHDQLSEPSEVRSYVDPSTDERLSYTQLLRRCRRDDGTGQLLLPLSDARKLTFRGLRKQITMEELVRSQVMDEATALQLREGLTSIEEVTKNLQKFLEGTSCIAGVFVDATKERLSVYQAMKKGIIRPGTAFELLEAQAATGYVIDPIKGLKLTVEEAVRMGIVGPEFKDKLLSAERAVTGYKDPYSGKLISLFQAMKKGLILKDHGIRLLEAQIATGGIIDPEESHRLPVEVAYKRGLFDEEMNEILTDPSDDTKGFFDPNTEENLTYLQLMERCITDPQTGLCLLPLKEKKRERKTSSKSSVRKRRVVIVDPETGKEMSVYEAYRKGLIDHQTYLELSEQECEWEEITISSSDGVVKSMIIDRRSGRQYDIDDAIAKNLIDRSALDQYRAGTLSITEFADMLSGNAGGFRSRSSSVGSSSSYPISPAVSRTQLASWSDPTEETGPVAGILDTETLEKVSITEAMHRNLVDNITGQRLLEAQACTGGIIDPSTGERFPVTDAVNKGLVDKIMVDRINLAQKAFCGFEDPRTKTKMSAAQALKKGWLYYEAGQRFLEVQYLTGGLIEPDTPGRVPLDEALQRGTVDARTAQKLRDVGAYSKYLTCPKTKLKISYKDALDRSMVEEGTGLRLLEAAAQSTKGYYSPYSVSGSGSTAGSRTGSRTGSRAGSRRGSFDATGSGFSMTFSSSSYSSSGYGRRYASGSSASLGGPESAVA
UniProt Q08722, sequence (Q08722 whole entry): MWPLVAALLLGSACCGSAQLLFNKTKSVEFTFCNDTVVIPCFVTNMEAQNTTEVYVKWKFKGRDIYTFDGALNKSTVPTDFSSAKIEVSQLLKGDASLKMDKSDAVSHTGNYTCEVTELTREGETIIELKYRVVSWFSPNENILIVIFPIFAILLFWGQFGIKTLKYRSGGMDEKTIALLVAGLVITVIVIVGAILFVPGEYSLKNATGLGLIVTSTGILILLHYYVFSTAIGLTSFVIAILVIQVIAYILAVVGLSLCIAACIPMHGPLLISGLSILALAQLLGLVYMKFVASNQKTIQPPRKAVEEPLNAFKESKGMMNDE
UniProt P61604, sequence (P61604 whole entry): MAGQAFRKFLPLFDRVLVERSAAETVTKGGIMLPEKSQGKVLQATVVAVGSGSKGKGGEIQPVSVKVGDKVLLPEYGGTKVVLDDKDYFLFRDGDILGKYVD

Lysine labeling ratio R10:1, inactive:
UniProt P62913 (lysine site: K154) 2.92, UniProt Q15149 (lysine site: K3285) 4.73, ITGA6 (lysine site: K946) (UniProt P23229) 2.37, DDX5 (lysine site: K236) (UniProt P17844) 2.34, PTPRJ (lysine site: K202) (UniProt Q12913) 2.9, UniProt P09758 (lysine site: K84) 5.29, DYNC1H1 (lysine site: K4406) (UniProt Q14204) 3.65, CD47 (lysine site: K130) (UniProt Q08722) 3.14, SLC4A2 (lysine site: K975) (UniProt P04920) 2.29, UniProt Q15149 (lysine site: K3384) 4.26, MYH9 (lysine site: K1181) (UniProt P35579) 3.53, UniProt P62854 (lysine site: K113) 7.15, S100A10 (lysine site: K57) (UniProt P60903) 2.66

Lysine labeling ratio R10:1, active:
HSPE1 (lysine site: K86) (UniProt P61604) 1.85, ITGA2 (lysine site: K884) (UniProt P17301) 1.93, DDR1 (lysine site: K30) (UniProt Q08345) 1.33, LRPAP1 (lysine site: K340) (UniProt P30533) 1.47, UniProt P05186 (lysine site: K346) 0.557, KIAA1549 (lysine site: K1262) (UniProt Q9HCM3) 0.805, DBN1 (lysine site: K248) (UniProt Q16643) 0.855, PAICS (lysine site: K286) (UniProt P22234) 1.42, UniProt P55072 (lysine site: K696) 1.22, UniProt Q15149 (lysine site: K1886) 1.49
